Assay results reported in PubChem BioAssay AID1851 (National Center for Advancing Translational Sciences (NCATS), 2009).
Among all 16,000 compounds or so, about 2,600 (16%) were called active. About 20% were inconclusive and are not listed. A selection follows. Values without a mark were called inactive. Calls come from the whole dose curve; as a rule, active = well fitted curve in the direction sought with a large enough effect; inconclusive = small, poorly fitted or top-dose-only effect, or effect the other way; inactive = no such curve, though single readings can be large or run the other way.
% is set by controls: 0 for no effect and ±100 for the full control effect.

Each compound was assayed against Cytochrome P450 2D6 (Homo sapiens) (UniProt P10635) (assay: Cytochrome panel assay with activity outcomes). Settings: recombinant CYP, pro-luciferin dealkylation, luminescence, p450-cyp2d6; series mostly up to 57.1 µM.
Sequence of Cytochrome P450 2D6 (Homo sapiens) (P10635 whole entry, looked up): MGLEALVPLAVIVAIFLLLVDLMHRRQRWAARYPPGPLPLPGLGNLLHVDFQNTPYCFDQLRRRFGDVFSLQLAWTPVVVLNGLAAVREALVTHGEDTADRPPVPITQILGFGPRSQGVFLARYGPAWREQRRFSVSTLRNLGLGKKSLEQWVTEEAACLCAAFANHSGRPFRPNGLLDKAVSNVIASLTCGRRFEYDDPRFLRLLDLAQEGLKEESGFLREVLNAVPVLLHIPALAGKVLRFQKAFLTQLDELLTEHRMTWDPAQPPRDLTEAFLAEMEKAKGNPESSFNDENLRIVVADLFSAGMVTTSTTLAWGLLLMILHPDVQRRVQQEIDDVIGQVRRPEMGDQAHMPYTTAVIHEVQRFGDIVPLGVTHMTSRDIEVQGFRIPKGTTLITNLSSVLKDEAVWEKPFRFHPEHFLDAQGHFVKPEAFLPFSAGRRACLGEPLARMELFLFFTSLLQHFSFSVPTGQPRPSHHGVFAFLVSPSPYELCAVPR
In the case of `O=C(O)CCCCCNC(=O)c1ccncc1`, the AC50 is reported as “inactive”. For `CC(=O)NC1=NC(=O)C(C)S1` (stereo not drawn), the AC50 was “inactive”. Work on `COc1cccc2c1C(=O)c1c(O)c3c(c(O)c1C2=O)C[C@@](O)(C(=O)CO)C[C@H]3O[C@H]1C[C@@H](N)[C@H](O)[C@@H](C)O1.[W]` yielded an activity, negative = inhibition of 4.97% [at 11.4 µM]. For `Cc1cc2nc(CCN(C(=S)NCC(C)C)C3CCCC3)[nH]c2cc1C`, the AC50 was 1.12 µM (active). In the case of `CCc1ccc(NC(=O)CS(=O)CC(=O)NCCCc2ccccc2)cc1` (stereo not drawn), the AC50 is reported as “inactive”. In the case of `Cc1c(Cl)cnc(NC(=O)COC(=O)CCS(=O)(=O)c2ccccc2)c1Cl`, the AC50 is reported as “inactive”. `CC(C)(C)[Si](C)(C)c1c2c(nc3ccc(OCc4ccccc4)cc13)-c1cccc(=O)n1C2` was tested, and the AC50 was “inactive”. For `O=S(=O)(c1ccccc1)N1CCC2(CCN(Cc3ccccc3)CC2)CC1`, the AC50 was “inactive”. In the case of `O=c1c2ccccc2sc2c(CO)ccc(NCCN3CCCCC3)c12`, the AC50 is reported as 1.26 µM (active). For `COC(=O)N1CCC2(CCCN(Cc3ccccc3OC)C2)CC1`, the AC50 was 3.16 µM (active). For `C[C@]1(c2ccccc2)OC(C(=O)O)=CC1=O`, the AC50 was “inactive”. With `COc1cc(OC)c(C2N(c3cc(C)on3)C(=O)C3CCCN32)cc1OC` (stereo not drawn) the AC50 was “inactive”. For `Oc1cc2c(cc1O)CN(C(=S)NCCc1ccc(Cl)cc1)CCC2`, the AC50 was 12.6 µM (active). `NCCNC(=O)c1ccc(Cl)cc1` was tested, and the AC50 was “inactive”. `CN1CCCC[C@@H]1CCN1CCCCC1` showed an activity, negative = inhibition of -1.48% [at 11.4 µM]. With `CC1CCN(c2ccccc2NC(=S)NC(=O)c2cccs2)CC1` the AC50 was 0.2 µM (active). For `CCOC(=O)C1=C(COc2ccc(F)cc2Cl)NC(=O)NC1c1cc(C)ccc1C` (stereo not drawn), the AC50 was “inactive”. `CS(=O)(=O)Nc1c(O)ccc2c1CCC[C@H]2C1=NCCN1` was tested, and the AC50 was “inactive”. Work on `C[C@@H](CCC(=O)O)C(=O)O` yielded an activity, negative = inhibition of 1.74% [at 11.4 µM]. `CC(NC(=O)CN1CCCC1)C12CC3CC(CC(C3)C1)C2` (stereo not drawn) was tested, and the AC50 was “inactive”. `Cc1cc(NC(=O)COC(=O)c2ccc(NS(=O)(=O)c3ccc(C)c(C)c3)cc2)no1` was tested, and the AC50 was “inactive”. With `O=C(O)c1nnsc1-c1ccc(-c2snnc2C(=O)O)cc1` the activity, negative = inhibition was -3.33% [at 11.4 µM]. With `COc1ccc(C(=O)/C=C(/C)N(C)C)cc1` the AC50 was “inactive”. In the case of `CCOC(=O)c1cnc2cc(-c3ccc(C(C)(C)C)cc3)nn2c1N`, the AC50 is reported as “inactive”. With `Cc1ccccc1-c1nc(N2CCOCC2)c2ccccc2n1` the AC50 was “inactive”. Compound `CO[C@H]1COC(=O)[C@H](Cc2ccccc2)NC(=O)C/C=C\[C@@H](C)[C@H](OC)COC(=O)C/C=C\[C@@H]1C` has an activity, negative = inhibition of 11.3% [at 11.4 µM]. For `COc1ccc(NC(=O)N2CCC3(CC2)CCN(C(=O)c2csnn2)CC3)cc1`, the AC50 was “inactive”. With `OCCNCCCOc1cccc(Cl)c1Cl` the AC50 was 0.158 µM (active). In the case of `CON/C=C(\C=Nc1ccccc1)c1ncc(C(F)(F)F)cc1Cl`, the AC50 is reported as “inactive”. `Nc1nc(NCc2ccccc2)nc(Nc2cccc(F)c2)c1[N+](=O)[O-]` was tested, and the AC50 was “inactive”. `Nc1ccccc1C#Cc1ccccc1` was tested, and the AC50 was “inactive”. In the case of `N[C@@H](C(=O)O)c1ccc(P(=O)(O)O)cc1`, the AC50 is reported as 25.1 µM (active). In the case of `O=C(CN1C(=O)c2ccccc2C1=O)NCC(=O)OCC(=O)c1ccc(Br)cc1`, the AC50 is reported as “inactive”. `CCOC(=O)c1c(NC(=O)c2ccc(S(=O)(=O)N3CCOCC3)cc2)sc2c1CCN(C)C2` was tested, and the AC50 was “inactive”. With `Nc1c2c(=O)oc(-c3ccccc3)cc2nn1-c1ccccc1` the AC50 was 5.01 µM (active). `Cc1cnc(CNc2nc(-c3ccc4c(c3)OCO4)nc3ccccc23)cn1` was tested, and the AC50 was 15.8 µM (active). In the case of `CC(=O)OC[C@H]1O[C@@H](ON=C(C)C)[C@H](OC(C)=O)[C@@H](OC(C)=O)[C@H]1OC(C)=O`, the AC50 is reported as 3.16 µM (active). In the case of `CCNC(=O)CSc1nnc(C2CC2)n1-c1ccccc1`, the AC50 is reported as “inactive”. Work on `c1cc(NNc2cccc(-c3nn[nH]n3)c2)cc(-c2nn[nH]n2)c1` yielded an activity, negative = inhibition of 16.4% [at 11.4 µM]. With `CCNc1nc(Sc2ccc(C)cc2)cc(C(F)(F)F)n1` the AC50 was “inactive”. With `CC1(C)S[C@@H]2[C@H](NC(=O)[C@H](C(=O)O)c3ccsc3)C(=O)N2[C@H]1C(=O)O` the AC50 was “inactive”. For `Cc1cc(NC(=O)c2ccccc2Cl)c(C(C)C)cc1O`, the AC50 was “inactive”. In the case of `O=C(O)c1cc([N+](=O)[O-])ccc1NCCCc1ccccc1`, the AC50 is reported as “inactive”. In the case of `COc1cc(CNC2CCCC2)cc(Cl)c1OCc1ccccc1Cl`, the AC50 is reported as 0.891 µM (active). In the case of `CCOC(=O)Cc1csc(NC(=O)c2ccc(Cl)nc2)n1`, the AC50 is reported as “inactive”. `CCNc1ncc2ncc(=O)n(C[C@H]3CCCO3)c2n1` was tested, and the AC50 was “inactive”. `O=C(O)[C@@H]1CCCN1Cc1cc2ccccc2c2ccccc12` was tested, and the activity, negative = inhibition was 10.3% [at 11.4 µM]. For `CCC(=O)NNc1cc(=O)c2c(=O)n(C)c(=O)n(C)c2[nH]1`, the AC50 was “inactive”. For `O=C(N/N=C/c1cccc([N+](=O)[O-])c1)c1cc2c(ccc3ccccc32)o1`, the AC50 was “inactive”. For `O=C(c1cc(-c2ccco2)on1)N1CCOCC1`, the AC50 was “inactive”. In the case of `c1ccc2sc(SCN(C3CCCCC3)C3CCCCC3)nc2c1`, the AC50 is reported as 1.58 µM (active). `O=C1[C@@H]2[C@H]3[C@H](O)[C@H](O)C/C(=N/OC[C@@H](O)COCc4ccco4)[C@@H]3CC[C@H]2C(=O)N1c1ccc(F)cc1F` was tested, and the activity, negative = inhibition was 10.9% [at 11.4 µM]. For `COC(=O)CSC(C(=O)Nc1ccc(C)c(C)c1)c1ccccc1` (stereo not drawn), the AC50 was “inactive”. In the case of `COC(=O)c1ccc(C2C(Oc3ccccc3)C(=O)N2CCc2ccc(OC)c(OC)c2)cc1` (stereo not drawn), the AC50 is reported as “inactive”. For `COCCn1c(=O)c(CCc2ccccc2)nc2cnc(OC)nc21`, the AC50 was “inactive”. With `Cc1cc(C)cc(N(C(=O)Cc2cccs2)C(C(=O)NC2CCCCC2)c2ccccn2)c1` (stereo not drawn) the AC50 was “inactive”. With `CN(C)S(=O)(=O)Oc1cccc(C(=O)Nc2ccccc2Cl)c1` the AC50 was “inactive”. In the case of `CCCCCCCCCCCCCCC/C=C\[C@H](O)[C@@H](NC(=O)CCCCCCCCCCCCC)OC` (tested in a mixture with another compound), the AC50 is reported as “inactive”. In the case of `Cc1nc2cnc(N3CCNCC3)nc2n(-c2ccccc2)c1=O`, the AC50 is reported as “inactive”. With `Cc1noc(C)c1-c1cc(Nc2ccc(F)cc2)ncn1` the AC50 was “inactive”. For `CCN(CC)C(=O)C1CCN(S(=O)(=O)c2ccc3oc4ccccc4c3c2)CC1`, the AC50 was “inactive”. `CCOc1c2ccc(C(=O)NCc3ccco3)cc2nn1CC` was tested, and the AC50 was “inactive”. In the case of `c1ccc(Cc2nnc(Sc3ccccc3)c3ccccc23)cc1`, the AC50 is reported as “inactive”.
